# Measurements as given in PubChem BioAssay AID624138 (Broad Institute, 2012).
# In all, about 17,000 compounds went through this assay and about 35 (0.2%) were called active.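 How the source made its calls: active means compounds whose four printed spots each show fluorescence over background unusually high for their array block, chance value under 7%; inactive means the rest.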 Many of the other results were omitted from the sample, so actives are more common in it than they were.
# Biological target: Signal transducer and activator of transcription 3 (Homo sapiens) (UniProt P40763)
# Sequence (P40763 whole entry, looked up): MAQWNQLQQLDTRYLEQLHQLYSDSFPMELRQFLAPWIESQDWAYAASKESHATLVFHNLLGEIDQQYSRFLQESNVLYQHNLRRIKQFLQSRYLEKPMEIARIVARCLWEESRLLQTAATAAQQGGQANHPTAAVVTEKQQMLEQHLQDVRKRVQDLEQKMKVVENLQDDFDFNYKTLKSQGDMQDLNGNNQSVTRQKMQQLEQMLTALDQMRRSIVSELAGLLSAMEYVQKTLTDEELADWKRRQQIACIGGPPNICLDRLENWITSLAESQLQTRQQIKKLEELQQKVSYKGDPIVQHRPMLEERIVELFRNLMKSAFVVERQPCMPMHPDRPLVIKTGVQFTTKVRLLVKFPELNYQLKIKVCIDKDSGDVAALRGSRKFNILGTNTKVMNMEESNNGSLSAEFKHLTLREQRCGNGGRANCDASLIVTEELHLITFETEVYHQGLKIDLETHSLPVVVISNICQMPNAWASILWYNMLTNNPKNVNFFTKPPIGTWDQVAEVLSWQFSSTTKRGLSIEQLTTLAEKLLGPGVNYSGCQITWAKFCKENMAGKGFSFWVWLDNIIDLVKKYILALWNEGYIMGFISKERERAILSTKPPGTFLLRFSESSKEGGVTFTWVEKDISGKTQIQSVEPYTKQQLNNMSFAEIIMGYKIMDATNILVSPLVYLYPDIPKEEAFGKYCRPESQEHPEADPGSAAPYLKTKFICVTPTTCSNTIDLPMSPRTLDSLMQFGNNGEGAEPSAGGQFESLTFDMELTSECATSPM
# Assay: STAT3 binders, primary screen, biochemical, small molecule microarray, single point, set 2 (AID 624138)
# Settings: His-STAT3 binding, anti-His fluorescence
row,Structure (SMILES),outcome
1,C[C@H]1CCC/C=C/C2C[C@H](O)C[C@H]2[C@H](O)/C=C\C(=O)O1 (stereo not given in full),inactive
2,Cc1ccc(OC(=O)N(C)C[C@@H]2OCc3cnnn3CCCC(=O)N([C@H](C)CO)C[C@@H]2C)cc1,inactive
3,CC(=O)c1c(O)c(C)c(O)c(Cc2c(O)c3c(c(C(=O)/C=C/c4ccccc4)c2O)OC(C)(C)C=C3)c1O,inactive
4,COc1ccc2[nH]cc(CCNCc3ccc(Br)cc3)c2c1,inactive
5,c1cncc(CNCCc2c[nH]c3ccccc23)c1,active
